ELG1 repair inh = inhibitors of ELG1-dependent DNA repair in HEK293T cells; HEK293T ELG1-luciferase reporter, luminescence, 16 h; DNA damage induced by 5-fluorouridine; Potency, µM (series often up to 46.1 µM), hits mostly inhibitors; 330,000 tested, 2.3% active; AID 504467; also: nearly all actives have a fitted effect of over 55% in size
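DMSO vehicle served as the neutral condition. Each well held 2,000 cells given 5-fluorouridine plus compound; after 16 hr at 37 °C/5% CO2, ONE-Glo was added and luciferase measured 30 min later.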
SW480 rerep = induces DNA re-replication in SW480 colon adenocarcinoma cells; Potency, µM (titrated, usually from 46.1 µM), hits mostly activators; SW480 DNA re-replication, Hoechst DNA content imaging, 48 h; 340,000 tested, 1.8% active; AID 624297; also: nearly all actives have a fitted effect of over 55% in size
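DNA re-replication was detected as more nuclei of elevated Hoechst intensity after 48 hr exposure to compound (23 nL pinned per well of 250 cells).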
MCF10A rereplic = DNA re-replication induction in MCF 10a cells | MCF 10A DNA re-replication, Hoechst nuclear intensity, 48 h | Potency, µM (highest dose often 46.1 µM), actives largely listed as activators | 350,000 tested, 2.9% active; also: nearly all actives have a fitted effect of over 50% in size
KB-V1 MDR tox = kills drug-selected multidrug resistant KB-V1 cells. KB-V1 MDR cells viability, CellTiter-Glo, 72 h. AID 1347076. 400,000 tested, 3.4% active. Potency, µM (titrated, usually from 46.1 µM), hits mostly cytotoxic; also: nearly all actives have a fitted effect of over 60% in size
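Luminescent ATP read-out (CellTiter-Glo, 10 min) measures survival of drug-selected KB-V1 MDR cells after 72 h, 37 degrees C compound exposure. Medium: phenol-red-free DMEM, 10% FBS. Values from fitted concentration-response curves.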
KB-3-1 cytotox = KB-3-1 parental cell cytotoxicity; KB-3-1 viability, CellTiter-Glo ATP luminescence, 72 h; Potency, µM (doses to about 46.1 µM), most hits filed as cytotoxic; AID 1347075; 400,000 tested, 1.4% active; also: nearly all actives have a fitted effect of over 60% in size
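Parental KB-3-1 adenocarcinoma cells in phenol-red-free DMEM with 10% FBS were pin-treated with compounds at several concentrations, incubated 72 h at 37 °C, and viability read by CellTiter-Glo luminescence; concentration-effect curves were fitted after normalization.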
A number is an active result; . = inactive; ? = inconclusive; / = no result given; ! = not confirmed by another sample; [ ] = dose if it differs, or a comment. Only some compounds are listed: those with a hit (about 8.1% of all), similar ones and a draw of the others. Calls follow the shape of the dose curve; as a rule, active = well fitted curve in the direction sought with a large enough effect; inconclusive = small, poorly fitted or top-dose-only effect, or another doubt; inactive = no such curve, though single readings can be large; an effect the other way counts as inactive or inconclusive.

SMILES | ELG1 repair inh | SW480 rerep | MCF10A rereplic | KB-V1 MDR tox | KB-3-1 cytotox
COc1c([N+](=O)[O-])ccc(N)c1N | / | / | / | . | .
CCc1cc(C(=O)Nc2cc(S(=O)(=O)N3CCCCC3)ccc2N2CCN(C)CC2)sc1C | / | / | / | . | 23µM
COc1ccc(-c2c(C#N)c(N)nc3sc(C(=O)c4ccccc4)c(N)c23)cc1 | ? | . | ? | 4.11µM | .
CC(=O)N1CCc2c(sc3nc(SCC(N)=O)n(-c4ccc(F)c(Cl)c4)c(=O)c23)C1 | / | / | / | . | .
Cc1[nH]n2c(=O)c3c(nc2c1-c1ccc(Cl)cc1)CCC3 | . | . | ? | ? | 8.2µM
COc1cc(C)ccc1OCc1cc(C(=O)N(C)CCCN2CCOCC2)no1 | ? | . | . | . | .
Cc1scc(-c2n[nH]c(=S)n2C(C)c2ccccc2)c1C (stereo unspecified) | . | . | 10.3µM | ? | ?
CCCc1c(C(=O)N/N=C/C2CC=CCC2)nnn1-c1nonc1N (stereo unspecified) | / | / | / | . | .
CCSc1nc2ccccc2n1C(=O)/C=C/c1ccc(OC)c(OC)c1 | ? | 5.8µM | 4.11µM | ? | ?
CCOc1cc(C)c(S(=O)(=O)Nc2ccc3cn[nH]c3c2)cc1C | . | . | . | ? | 21µM
COC(=O)c1sc(N)nc1CCNC(=O)OC(C)(C)C | / | / | / | . | .
O=C(c1ccc(-n2nc(C(F)(F)F)c3c2CCCC3)cc1)N1CCOCC1 | 5.2µM | . | . | . | .
CC1(C(=O)NC2CCCCCC2)CCN1C(=O)Cc1ccc(-c2ccccc2)cc1 (stereo unspecified) | / | / | / | . | .
O=C(N/N=C/c1cc([N+](=O)[O-])ccc1Cl)c1cnccn1 | . | 5.17µM | ? | . | 2.59µM
CC1(C)COC(c2ccc(F)c([N+](=O)[O-])c2)=N1 | ? | ? | 23µM | ? | ?
N#Cc1c(-c2ccc(Cl)cc2)n(O)c2ccccc12 | / | 8.2µM | 3.7µM | 3.7µM | 7.3µM
O=C(CSCC(=O)N1CCOCC1)Nc1nc(-c2ccccc2)cs1 | ? | . | . | . | .
O=C(Cn1cnc2sc3c(c2c1=O)CCCC3)NCC(=O)Nc1c(F)cccc1F | . | 16µM | . | . | .
CCc1ccccc1NC(=S)/N=C(\N)Nc1nc(C)c2cc(C)ccc2n1 | 21µM | 21µM | ? | 6.5µM | ?
CS(=O)(=O)N1CCCC(C(=O)N2CCc3ccccc3C2)C1 (stereo unspecified) | . | 10µM | 2.9µM | . | .
Cc1ccc(S(=O)(=O)N2CCOCC2)cc1C(=O)Nc1ccc(N2CCCCCC2)cc1 | . | . | ? | ? | 3.66µM
COc1ccc(S(=O)Cc2ccc(C(=O)N3CCN(c4cccc(C)c4C)CC3)o2)cc1 (stereo unspecified) | ? | ? | . | ? | ?
Cc1ccc(C(=O)N2CCN(Cc3nc4sc5c(c4c(=O)[nH]3)CCCC5)CC2)cc1 | . | . | . | 16.4µM | ?
CC1(C)Cc2c(sc3c2c(=N)n(Cc2ccco2)c(=O)n3Cc2ccc(F)cc2)CO1 | 18.4µM | . | . | . | ?
CC(c1nc2ccccc2[nH]1)N(C(=O)Cc1csc2ccccc12)c1cccnc1 (stereo unspecified) | / | / | / | . | .
SMILES | ELG1 repair inh | SW480 rerep | MCF10A rereplic | KB-V1 MDR tox | KB-3-1 cytotox
COc1cc(OC)c2c(=O)cc(-c3ccccc3)oc2c1 | ? | . | . | . | .
COc1ccc(C2CC(c3ccccc3)=NN2c2ccc(C(N)=O)cc2)cc1 (stereo unspecified) | . | 21µM | ? | . | .
Cc1ccccc1CN1[C@@H](Cc2ccccc2)COCCS1(=O)=O | / | . | ? | . | .
COc1cccc(CN2C(=NC(=O)CCC3CCCC3)SC3CS(=O)(=O)CC32)c1 (stereo unspecified) | . | . | . | . | .
CCOC(=O)/C(=C\c1ccc(Cl)cc1)c1nc2sc(C)c(C)c2c(=O)[nH]1 | ? | ? | 5.17µM | ? | ?
COc1ccc(OCCCC(=O)Nc2ccc3c(c2)OCCO3)cc1 | ? | . | 21µM | ? | .
Cn1c(-c2nonc2N)nc2ccccc21 | . | . | . | . | .
Cn1c(=O)n(Cc2ccc(F)cc2)c(=O)c2c1nc1n2CCCN1Cc1ccccc1 | 21µM | . | . | ? | .
COc1ccc(/C=N/NC(=O)c2cnccn2)c(OC)c1OC | . | . | . | . | .
O=C(CSc1nnc(COc2ccc(Br)cc2)o1)NC1CCCCC1 | . | . | . | . | .
Oc1c(CN2CCN(c3ccccc3)CC2)cc(Br)c2cccnc12 | ? | 18µM | . | . | ?
COc1cc2c(cc1OC)C(c1ccccc1)NC(C)(C)C2 (stereo unspecified) | . | . | ? | . | .
COc1ccccc1/C=N/N1CCN(c2ccc(Cl)cc2)CC1 | . | . | . | . | .
Cc1ccc(NC(=O)C2CCN(S(C)(=O)=O)CC2)cc1Cl | ? | ? | . | . | .
Nc1ccc2nc(-c3ccccc3)c(-c3ccccc3)nc2c1 | . | 23µM | 21µM | . | .
O=C(CN1C(=O)COc2ccccc21)N(Cc1ccccc1)Cc1ccccn1 | . | . | . | 15µM | .
CCCCNC(=O)C[C@@H]1C[C@@]2(C(=O)OC)CC(C)(C)CC=C2N(CCc2ccc(OC)c(OC)c2)C1=O | / | / | / | ? | .
CSc1ccc(CCNC(=O)CN2C(=O)c3cccnc3Oc3ccc(Cl)cc32)cc1 | / | / | / | ? | .
O=C1/C(=C/c2ccncc2)Oc2cc(OS(=O)(=O)c3ccccc3)ccc21 | ? | ? | ? | . | ?
Cc1ccc(S(=O)(=O)NN2CCCCCC2)cc1 | / | / | / | . | .
CC(=O)N=c1c(C#N)cc2c(=O)n3ccccc3nc2n1Cc1ccccc1 | . | 5.8µM | 8.2µM | . | .
Cc1cc(C)cc(OCc2cc(=O)n3c4c(sc3n2)CCCC4)c1 | / | / | / | ? | .
COCCn1c(SCC(=O)Nc2ccc(Cl)c(S(=O)(=O)N(C)C)c2)nc2ccccc21 | 18µM | . | . | . | .
NC(=NCCCCCCN=C(N)/N=C(\N)Nc1ccc(Cl)cc1)/N=C(\N)Nc1ccc(Cl)cc1 | . | 1.3µM! | ? | ? | ?
Cc1nn2c(N3CCN(C(=O)c4ccco4)CC3)cc(C(C)(C)C)nc2c1-c1ccccc1 | . | . | . | 18µM | ?
SMILES | ELG1 repair inh | SW480 rerep | MCF10A rereplic | KB-V1 MDR tox | KB-3-1 cytotox
N=C1/C(=C/c2cccn2CCOc2ccccc2)C(=O)N=C2SC=C(c3ccccc3)N12 | 18µM | 18µM | 1.3µM | 3.7µM | ?
COc1ccc(Nc2nc3ccccc3nc2-n2nc(C)cc2C)cc1 | . | ? | 16µM | . | .
Nc1nc(NCc2ccc(Cl)cc2Cl)c2[nH]cnc2n1 | / | / | / | ? | .
CCCn1c(-c2nonc2N)nc2ccccc21 | 16µM | . | . | . | .
C/C(=N\NC(=O)c1c[nH]c2ccccc12)c1ccco1 | ? | 2.9µM | 2.3µM | . | .
COc1ccc2c(c1)c(C(C)=O)c(C)n2CCc1ccccc1 | 8.2µM | . | . | . | .
C=CCSc1nc2ccccc2n1C(=O)/C=C/c1ccc(OC)c(OC)c1 | ? | ? | 4.11µM | . | ?

Screening data deposited in PubChem BioAssay by National Center for Advancing Translational Sciences (NCATS).
